Hits are enriched below; roughly 12% of the tested compounds scored in any of these assays.
Sfp inh = qHTS Assay for Inhibitors of Bacillus subtilis Sfp phosphopantetheinyl transferase (PPTase); 4'-phosphopantetheinyl transferase ffp (Bacillus subtilis), Q9F4F7; Biochemical Sfp PPTase activity, qHTS; Potency, µM, actives largely listed as inhibitors; hit rate 3.5% among 310,000; AID 1490, 2009;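 note: the enzyme is Sfp with the accession as filed and its product quenches rhodamine fluorescence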
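Step 1, compound plus 15 nM Sfp-PPTase, 15 min, room temperature. Step 2, add rhodamine-CoA (5 uM) and BHQ-2-YbbR (12.5 uM). Step 3, read 525/598 nm fluorescence at 0 and 30 min.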
L3MBTL1 inh = qHTS Assay for the Inhibitors of L3MBTL1 | Lethal(3)malignant brain tumor-like protein 1 (Homo sapiens), Q9Y468 | AlphaScreen L3MBTL1–H3K9me1 peptide binding | Potency, µM (top dose mostly 57.1 µM), usual class: inhibitors | hit rate 0.66% among 230,000 | AID 485360, 2010; note: nearly all actives have a fitted effect of over 60% in size
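Displacement of a biotinylated histone H3(1-15) peptide monomethylated at Lys9 (75 nM) from L3MBTL1 (50 nM) was measured by AlphaScreen after a 30 min room-temperature compound incubation; cefsulodin titration served as intraplate control.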
HP1b chromo inh = HTS for Inhibitors of HP1-beta Chromodomain Interactions with Methylated Histone Tails | AlphaScreen HP1-beta / biotin-H3K9me3 peptide binding | Potency, µM (top dose mostly 114 µM), hits mostly inhibitors | hit rate 0.56% among 390,000; note: nearly all actives have a fitted effect of over 70% in size
Target sequence (P83916 whole entry, looked up): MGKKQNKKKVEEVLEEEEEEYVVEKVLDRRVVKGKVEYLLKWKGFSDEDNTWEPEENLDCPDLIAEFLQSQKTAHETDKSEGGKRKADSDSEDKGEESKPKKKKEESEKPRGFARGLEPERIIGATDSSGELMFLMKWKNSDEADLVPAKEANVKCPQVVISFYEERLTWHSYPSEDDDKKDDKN
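HP1-beta protein (50 nM final) preincubated 30 min at room temperature with biotinylated H3(1-18)K9me3 peptide (50 nM) in PBS pH 7.4, 0.01% Tween-20, then compound added for 30 min. AlphaScreen streptavidin donor/nickel chelate acceptor beads (10 ug/mL final), 30 min dark, luminescence read.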
G9a inh = qHTS Assay for Inhibitors of Histone Lysine Methyltransferase G9a. AID 504332, 2011. G9a H3K9 monomethylation, AlphaScreen, 2 h. Histone-lysine N-methyltransferase EHMT2 (Homo sapiens), Q96KQ7. hit rate 8.8% among 350,000. Potency, µM (series often up to 102 µM), most hits filed as inhibitors; note: nearly all actives have a fitted effect of over 75% in size
Target sequence (Q96KQ7 913-1193 limits assumed): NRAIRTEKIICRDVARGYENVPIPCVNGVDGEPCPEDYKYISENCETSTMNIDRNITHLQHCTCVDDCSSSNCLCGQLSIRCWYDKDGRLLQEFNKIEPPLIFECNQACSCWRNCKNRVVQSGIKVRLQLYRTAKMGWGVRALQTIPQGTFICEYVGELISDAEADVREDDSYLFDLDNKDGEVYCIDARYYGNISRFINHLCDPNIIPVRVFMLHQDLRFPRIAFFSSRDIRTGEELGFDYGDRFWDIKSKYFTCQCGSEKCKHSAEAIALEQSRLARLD
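AlphaScreen detection with an anti-monomethyl H3K9 antibody quantified product after a 2 h room-temperature reaction containing 500 nM biotinylated H3K9 peptide, 20 µM SAM and 20 nM enzyme, which had been preincubated 15 min with compound.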
JMJD2A Tudor inh = qHTS Assay for Inhibitors of JMJD2A-Tudor Domain; Lysine-specific demethylase 4A (Homo sapiens), O75164; hit rate 4.4% among 390,000; AlphaScreen JMJD2A-Tudor / H3K4me3 peptide binding; Potency, µM (titrated, usually from 114 µM), most hits filed as inhibitors; AID 504339, 2011; note: nearly all actives have a fitted effect of over 50% in size
BAZ2B block = qHTS Assay for Inhibitors of BAZ2B | AlphaScreen BAZ2B-H3K14Ac peptide displacement | Potency, µM (top dose mostly 114 µM), usual class: inhibitors | hit rate 4.4% among 360,000 | AID 504333, 2011; note: nearly all actives have a fitted effect of over 60% in size
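Inhibition is scored as reduced AlphaScreen emission. The BAZ2B/b-H3(5-23)K14Ac complex (50 nM each) in PBS pH 7.4, 0.01% Tween-20 meets compound (up to 110 uM) for 30 min at RT before bead addition.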
Numbers stand for hits; . = inactive; ? = inconclusive; / = no result shown; ! = not active in a repeat; [ ] = another dose, or the depositor's remark. Calls come from the whole dose curve; as a rule, active = well fitted curve in the direction sought with a large enough effect; inconclusive = small, poorly fitted or top-dose-only effect, or another doubt; inactive = no such curve, though single readings can be large; an effect the other way counts as inactive or inconclusive.

SMILES	Sfp inh	L3MBTL1 inh	HP1b chromo inh	G9a inh	JMJD2A Tudor inh	BAZ2B block
O=C(O)c1cccc2nc3ccccc3nc12	.	.	.	40µM	.	.
Cc1c(Cl)cccc1N1C(=O)NC(=O)/C(=C\c2cc(C)n(-c3cccc(C(=O)O)c3C)c2C)C1=O	.	.	.	/	.	?
Cc1cccc(N=Nc2ccc(N(C)C)cc2)c1	.	/	11.2µM	8.91µM	14.1µM	7.08µM
CC1=NN(c2ccccc2)C(=O)/C1=C/c1c(O)[nH]c(=O)[nH]c1=O	.	.	.	40µM	.	?
CCN1C(=O)NC(=O)/C(=C\c2cn(CC(=O)N3CCCC3)c3ccccc23)C1=O	56µM	/	.	.	.	.
Cn1c(N2CCNCC2)nc2ccccc21	.	/	.	.[12.7 µM]	.	.
CC(C)n1c(=O)c(C=Nc2ccc(S(N)(=O)=O)cc2)c(O)n(Cc2ccco2)c1=O	.	.	.	?	.	?
CN1C[C@H](CO)C=C2c3cccc4[nH]cc(c34)C[C@@H]21	.	/	/	?	/	/
CC[C@H](CO)NC(=O)[C@H]1C=C2c3cccc4[nH]cc(c34)C[C@@H]2N(C)C1	.	/	/	7.9µM	/	/
CCOC(=O)c1ccc(-n2c(N)c(C(=O)NCC3CCCO3)sc2=S)cc1 (stereo not drawn)	31.6µM	.	14.1µM	10µM	?	?
COc1ccc(/C=C/C2=CCN(C)CC2)cc1	.	.	.	79.4µM	.	.
O=C(Cc1coc2cc3c(cc12)CCC3)OCC(=O)N1CCCC1=O	.	/	.	.	.	?
Cc1cc(/C=C2/C(=O)NC(=O)N(c3ccccc3)C2=O)c(C)n1-c1ccc(F)cc1	/	/	.	/	.	/
Cc1cccc(CN2CCN(C(=O)Cc3ccccc3)CC2)c1	.	.	?	28µM	6.3µM	79µM
CC1=NN(c2ccccc2)C(=O)C1/C=C1/C(=O)NC(=O)N(c2cc(C)cc(C)c2)C1=O (stereo not drawn)	.	.	.	?	?	?
CN(C)CCN(Cc1ccccc1)c1ccnc(N(C)C)c1C#N	.	.	?	7.9µM	63µM	?
Cc1noc(C(=O)Nc2sc3c(c2C#N)CCC3)c1Cl	.	/	.	45µM	.	.
Cc1cccc(-n2c(O)c(C=NCCN3CCNCC3)c(=O)[nH]c2=S)c1	.	/	.	.	.	.
CN1C(=O)C(O)N=C(c2ccccc2)c2cc(Cl)ccc21 (stereo not drawn)	.	/	/	.	/	/
COc1ccc(N2C(=O)NC(=O)/C(=C\c3ccccc3[N+](=O)[O-])C2=O)cc1	40µM	.	.	8.9µM	.	.
CCC[C@@](C)(COC(N)=O)COC(=O)NC(C)C	.	/	/	.[21.5 µM]	/	/
COc1cccc(CNC(=O)c2cccc(S(=O)(=O)N3CCN(C)CC3)c2)c1	.	/	.	40µM	.	.
O=C1NC(=O)C(=Cc2ccc(-c3ccccc3[N+](=O)[O-])o2)C(=O)N1	22µM	/	.	/	?	?
CCc1ccc(CN2CCN(C(=O)Cc3ccccc3)CC2)cc1	?	.	28µM	22µM	20µM	25µM
CNC(=O)Oc1ccc2c(c1)[C@@]1(C)CCN(C)C1N2C (stereo partly drawn)	?	/	/	.[2.33 µM]	/	/
SMILES	Sfp inh	L3MBTL1 inh	HP1b chromo inh	G9a inh	JMJD2A Tudor inh	BAZ2B block
Cc1cccc(N/N=C/c2c(O)[nH]c(=S)[nH]c2=O)c1	/	/	.	/	.	/
CC(=NCCCN1CCOCC1)c1c(O)n(Cc2ccccc2)c(=O)[nH]c1=O	.	.	.	.	.	.
N#CC(O[C@@H]1OC(COC2OC(CO)C(O)C(O)[C@@H]2O)C(O)C(O)C1O)c1ccccc1 (stereo partly drawn)	.	/	/	.[2.33 µM]	/	/
O=C1NC(=O)C(=Cc2ccc(-c3cc(Cl)ccc3[N+](=O)[O-])o2)C(=O)N1	.	?	?	4µM	25µM	45µM
CCOC(=O)c1c(C)n(Cc2ccco2)c2ccc(OC)cc12	.	.	.	.	.	.
CC(=O)[C@H]1CC[C@H]2[C@@H]3CC[C@H]4C[C@](C)(O)CC[C@]4(C)[C@H]3CC[C@]12C	.	/	/	7.9µM!	/	/
CCN1C[C@@]2(C)CC[C@@H](OC)[C@@]34C2C(O)[C@@]2(OCO[C@]25CC(OC)C2C[C@@]3(O)C5C2O)C14 (stereo partly drawn)	.	/	/	.[2.33 µM]	/	/
CC1=CC(=O)NP(=O)(Oc2ccc3ccccc3c2)N1 (stereo not drawn)	7.9µM	.	14µM	3.5µM	45µM	/
COP(=S)(OC)SCN1C(=O)c2ccccc2C1=O	35µM	.	.	16µM	.	.
COc1ccc(C(=O)C2CN(C)CC2c2ccc(Cl)cc2)cc1 (stereo not drawn)	.	?	.	.	.	.
COc1ccc(CNCCc2ccc(Cl)cc2)c(OC)c1OC	.	.	?	35µM	32µM	?
Cc1ccc(C2CC(=O)C(C=NCCN3CCN(C(=O)Cc4ccccc4)CC3)=C(O)C2)cc1 (stereo not drawn)	.	.	.	?	.	.
CN(C)c1ccc(/C=C/[N+](=O)[O-])cc1	.	.	.	70.8µM	.	.
COc1cc2c(cc1OC)[C@H](C)NCC2	.	/	/	.[21.5 µM]	/	/
COc1cc(OC)c(OC)cc1CNCCc1ccc(F)cc1	.	.	.	/	63µM	.
CC[C@@H](CO)NC(=O)[C@@H]1C=C2c3cccc4[nH]cc(c34)C[C@H]2N(C)C1	45µM	/	.	14µM	.	/
OC(CNCCc1c[nH]c2ccccc12)C(F)(F)F (stereo not drawn)	.	.	.	/	.	.
Cn1c2c(c3ccccc31)CCNCC2	.	/	/	/	/	/
COc1ccc(CNC(=O)/C=C/c2ccc3[nH]cc(CCN(C)C)c3c2)cc1	.	/	.	40µM!	.	?
CCCCCCCCCCCC[N+](C)(C)CCOc1ccccc1	50µM	/	/	.	/	/
CN1CC[C@@H]2CN3CCc4cccc(c43)[C@H]2C1	.	/	/	/	/	/
COc1ccc(CNCCc2cccc(F)c2)c2ccccc12	?	.	/	/	/	?
COc1ccc2c(c1)c(CCN)c(C)n2Cc1ccccc1	.	.	?	40µM	?	?
Cc1ccc(N2C(=O)NC(=O)/C(=C\c3cnc(-c4ccccc4)nc3)C2=O)cc1	56µM	.	.	?	?	.
CN(C)c1ccc(/C=C2\C(=O)NC(=O)N(Cc3ccc(F)cc3)C2=O)cc1	.	/	.	/	.	.

High-throughput results: PubChem, National Center for Advancing Translational Sciences (NCATS)
